Measurements published in the supplement of paper PMC10849652.
About 8,800 targets were measured; listed, in parts, are those with a hit and a random draw of the rest. About 0.5% of all pairs of compound and target were hits. Values without a mark were called inactive.

Tests used:
Assay in all cases: log2 fold change, soluble protein after heating vs DMSO (PISA); higher = thermal stabilisation; K562 lysate, 10 uM; active = over 0.2 and 3.5 SD of the protein, either way, in both replicates (recomputed)
vemurafenib = compound: CCCS(=O)(=O)Nc1ccc(F)c(C(=O)c2c[nH]c3ncc(-c4ccc(Cl)cc4)cc23)c1F [vemurafenib]
Procedure, shortened: (§1)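 Quantification was by TMTpro 16plex LC-MS/MS with equalised channel sums, applied to the supernatant after 21,000xg for 90 min. Samples were crude K562 extract at 1 mg/mL protein in PBS pH 7.4 with 1 mM MgCl2, treated with 10 μM compound for 30 min, heated for 3 min across 48°C-58°C, pooled and brought to 0.5% NP-40 at 4°C. Values are log-two fold changes in thermal stability relative to solvent controls, from duplicates.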

[1] = compound: CCCS(=O)(=O)Nc1ccc(F)c(C(=O)c2c[nH]c3ncc(Cl)cc23)c1F
Procedure, shortened: as §1

barasertib = compound: CCN(CCCOc1ccc2c(Nc3cc(CC(=O)Nc4cccc(F)c4)[nH]n3)ncnc2c1)CCOP(=O)(O)O [barasertib]
Procedure, shortened: as §1

[2] = compound: CC[C@@H]1C(=O)N(C)c2cnc(Nc3ccc(C(=O)NC4CCN(C)CC4)cc3OC)nc2N1C1CCCC1
Procedure, shortened: as §1

volasertib = compound: CC[C@@H]1C(=O)N(C)c2cnc(Nc3ccc(C(=O)N[C@H]4CC[C@H](N5CCN(CC6CC6)CC5)CC4)cc3OC)nc2N1C(C)C [volasertib]
Procedure, shortened: as §1

[3] = compound: CCn1c(C(=O)N(C2CC2)C2CC2)cc2c3c(ncn3C)c(Nc3cc(C)n(C)n3)nc21
Procedure, shortened: as §1

[4] = compound: CCn1cc(-c2ccnc3[nH]c(-c4cccc(CN(C)C)c4)cc23)c(-c2ccc(NC(=O)N(C)C)cc2)n1
Procedure, shortened: as §1

[5] = compound: CN1CCC(CNc2ccc3ncc(-c4cccc(OC(F)(F)F)c4)n3n2)CC1
Procedure, shortened: as §1

saracatinib = compound: CN1CCN(CCOc2cc(OC3CCOCC3)c3c(Nc4c(Cl)ccc5c4OCO5)ncnc3c2)CC1 [saracatinib]
Procedure, shortened: as §1

sotrastaurin = compound: CN1CCN(c2nc(C3=C(c4c[nH]c5ccccc45)C(=O)NC3=O)c3ccccc3n2)CC1 [sotrastaurin]
Procedure, shortened: as §1

Sequence of UniProt P43250 (P43250 whole entry, looked up): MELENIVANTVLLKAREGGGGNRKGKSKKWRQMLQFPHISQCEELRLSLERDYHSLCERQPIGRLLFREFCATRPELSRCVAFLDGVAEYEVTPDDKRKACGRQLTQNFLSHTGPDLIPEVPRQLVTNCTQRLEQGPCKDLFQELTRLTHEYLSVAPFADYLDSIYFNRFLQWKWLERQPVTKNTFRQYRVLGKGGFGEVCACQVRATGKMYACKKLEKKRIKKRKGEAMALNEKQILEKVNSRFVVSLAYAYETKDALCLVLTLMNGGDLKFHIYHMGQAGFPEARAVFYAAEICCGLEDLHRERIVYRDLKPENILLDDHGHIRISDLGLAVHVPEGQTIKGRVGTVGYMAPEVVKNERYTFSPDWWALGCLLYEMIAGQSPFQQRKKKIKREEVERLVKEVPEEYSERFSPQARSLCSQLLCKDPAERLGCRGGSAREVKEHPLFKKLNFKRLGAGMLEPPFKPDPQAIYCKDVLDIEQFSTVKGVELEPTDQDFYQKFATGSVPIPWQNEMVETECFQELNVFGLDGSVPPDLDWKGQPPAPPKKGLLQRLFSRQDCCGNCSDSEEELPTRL
Sequence of UniProt Q9Y5Q9 (Q9Y5Q9 whole entry, looked up): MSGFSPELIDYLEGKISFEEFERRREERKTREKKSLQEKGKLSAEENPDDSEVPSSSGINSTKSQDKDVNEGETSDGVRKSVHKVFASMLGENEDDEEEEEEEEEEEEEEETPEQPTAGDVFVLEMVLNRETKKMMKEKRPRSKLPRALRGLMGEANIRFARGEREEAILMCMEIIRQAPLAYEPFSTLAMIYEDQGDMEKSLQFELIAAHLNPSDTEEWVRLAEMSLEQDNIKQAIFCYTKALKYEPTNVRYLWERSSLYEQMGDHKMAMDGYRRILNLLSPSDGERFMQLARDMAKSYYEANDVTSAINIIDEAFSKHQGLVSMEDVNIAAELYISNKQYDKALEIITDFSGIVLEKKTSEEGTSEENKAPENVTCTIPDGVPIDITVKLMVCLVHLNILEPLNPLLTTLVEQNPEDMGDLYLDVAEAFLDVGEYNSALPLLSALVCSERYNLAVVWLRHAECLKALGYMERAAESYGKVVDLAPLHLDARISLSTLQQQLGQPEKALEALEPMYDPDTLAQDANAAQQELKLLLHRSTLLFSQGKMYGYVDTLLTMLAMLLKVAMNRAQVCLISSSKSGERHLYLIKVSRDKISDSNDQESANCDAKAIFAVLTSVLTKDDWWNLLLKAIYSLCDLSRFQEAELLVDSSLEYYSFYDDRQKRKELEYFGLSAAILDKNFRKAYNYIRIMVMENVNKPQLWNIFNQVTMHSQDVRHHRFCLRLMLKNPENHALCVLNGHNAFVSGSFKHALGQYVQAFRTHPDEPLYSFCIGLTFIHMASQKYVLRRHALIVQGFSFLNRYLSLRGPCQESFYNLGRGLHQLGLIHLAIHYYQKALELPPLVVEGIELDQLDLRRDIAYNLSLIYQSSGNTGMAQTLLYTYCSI
Sequence of UniProt Q49A26 (Q49A26 whole entry, looked up): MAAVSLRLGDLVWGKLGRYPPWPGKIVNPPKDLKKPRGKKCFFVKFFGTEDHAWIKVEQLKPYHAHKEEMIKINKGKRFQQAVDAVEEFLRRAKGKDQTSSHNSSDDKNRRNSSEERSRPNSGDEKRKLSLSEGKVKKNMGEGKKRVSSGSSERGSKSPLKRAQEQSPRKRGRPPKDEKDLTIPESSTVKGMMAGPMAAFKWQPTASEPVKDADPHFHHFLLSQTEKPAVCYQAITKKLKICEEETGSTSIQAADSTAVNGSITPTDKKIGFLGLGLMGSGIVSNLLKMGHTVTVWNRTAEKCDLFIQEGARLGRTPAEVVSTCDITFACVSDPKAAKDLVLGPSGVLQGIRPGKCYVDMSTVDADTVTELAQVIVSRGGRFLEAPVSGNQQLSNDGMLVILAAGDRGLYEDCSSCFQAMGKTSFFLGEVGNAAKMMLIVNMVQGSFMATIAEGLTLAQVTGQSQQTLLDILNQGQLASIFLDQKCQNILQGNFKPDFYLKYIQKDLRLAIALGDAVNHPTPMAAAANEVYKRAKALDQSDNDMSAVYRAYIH
Sequence of UniProt Q68E01 (Q68E01 whole entry, looked up): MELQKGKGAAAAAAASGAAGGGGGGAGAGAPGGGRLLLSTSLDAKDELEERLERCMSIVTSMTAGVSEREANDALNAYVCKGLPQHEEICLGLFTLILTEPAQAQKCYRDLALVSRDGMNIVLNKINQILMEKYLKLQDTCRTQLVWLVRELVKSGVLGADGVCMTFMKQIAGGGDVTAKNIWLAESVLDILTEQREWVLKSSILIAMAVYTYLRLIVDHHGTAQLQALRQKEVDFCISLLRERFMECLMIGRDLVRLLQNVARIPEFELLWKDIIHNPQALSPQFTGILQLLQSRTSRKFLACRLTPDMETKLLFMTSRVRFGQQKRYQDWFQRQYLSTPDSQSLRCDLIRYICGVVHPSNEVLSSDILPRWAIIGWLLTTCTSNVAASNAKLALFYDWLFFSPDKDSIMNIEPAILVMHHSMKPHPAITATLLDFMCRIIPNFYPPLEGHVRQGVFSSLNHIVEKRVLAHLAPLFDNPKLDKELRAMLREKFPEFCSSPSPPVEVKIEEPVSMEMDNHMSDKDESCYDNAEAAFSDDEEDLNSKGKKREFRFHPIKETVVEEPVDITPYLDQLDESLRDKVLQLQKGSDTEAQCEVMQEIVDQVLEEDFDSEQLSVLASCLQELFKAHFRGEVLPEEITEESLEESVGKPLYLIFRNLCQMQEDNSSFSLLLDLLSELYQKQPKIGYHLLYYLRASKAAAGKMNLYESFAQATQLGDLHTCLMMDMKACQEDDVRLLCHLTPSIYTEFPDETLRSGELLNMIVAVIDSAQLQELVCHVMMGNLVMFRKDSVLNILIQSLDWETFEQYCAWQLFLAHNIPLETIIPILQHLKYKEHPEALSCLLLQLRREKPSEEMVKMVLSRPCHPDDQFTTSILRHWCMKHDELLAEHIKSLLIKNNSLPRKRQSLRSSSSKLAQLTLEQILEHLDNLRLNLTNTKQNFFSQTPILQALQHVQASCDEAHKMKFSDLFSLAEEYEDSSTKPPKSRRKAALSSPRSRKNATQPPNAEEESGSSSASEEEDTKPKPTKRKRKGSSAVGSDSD
Sequence of UniProt Q9ULR0 (Q9ULR0 whole entry, looked up): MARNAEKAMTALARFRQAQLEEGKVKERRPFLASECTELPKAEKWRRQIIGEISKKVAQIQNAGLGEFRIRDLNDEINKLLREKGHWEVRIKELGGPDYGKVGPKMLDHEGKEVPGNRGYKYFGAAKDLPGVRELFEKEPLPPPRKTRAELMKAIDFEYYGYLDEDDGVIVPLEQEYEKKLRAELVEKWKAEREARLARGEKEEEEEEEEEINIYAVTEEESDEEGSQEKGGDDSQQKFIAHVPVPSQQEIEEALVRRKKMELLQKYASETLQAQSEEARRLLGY
Sequence of UniProt Q9BT25 (Q9BT25 whole entry, looked up): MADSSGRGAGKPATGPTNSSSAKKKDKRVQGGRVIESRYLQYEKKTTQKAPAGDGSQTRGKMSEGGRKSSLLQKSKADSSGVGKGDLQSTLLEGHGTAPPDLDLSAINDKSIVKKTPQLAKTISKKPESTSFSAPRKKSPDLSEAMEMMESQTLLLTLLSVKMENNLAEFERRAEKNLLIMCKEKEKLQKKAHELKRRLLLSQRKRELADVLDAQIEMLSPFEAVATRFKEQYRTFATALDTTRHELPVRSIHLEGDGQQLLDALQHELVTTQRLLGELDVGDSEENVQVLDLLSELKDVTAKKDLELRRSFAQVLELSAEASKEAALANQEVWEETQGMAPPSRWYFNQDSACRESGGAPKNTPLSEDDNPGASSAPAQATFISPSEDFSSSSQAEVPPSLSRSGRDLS
Sequence of UniProt Q6NT76 (Q6NT76 whole entry, looked up): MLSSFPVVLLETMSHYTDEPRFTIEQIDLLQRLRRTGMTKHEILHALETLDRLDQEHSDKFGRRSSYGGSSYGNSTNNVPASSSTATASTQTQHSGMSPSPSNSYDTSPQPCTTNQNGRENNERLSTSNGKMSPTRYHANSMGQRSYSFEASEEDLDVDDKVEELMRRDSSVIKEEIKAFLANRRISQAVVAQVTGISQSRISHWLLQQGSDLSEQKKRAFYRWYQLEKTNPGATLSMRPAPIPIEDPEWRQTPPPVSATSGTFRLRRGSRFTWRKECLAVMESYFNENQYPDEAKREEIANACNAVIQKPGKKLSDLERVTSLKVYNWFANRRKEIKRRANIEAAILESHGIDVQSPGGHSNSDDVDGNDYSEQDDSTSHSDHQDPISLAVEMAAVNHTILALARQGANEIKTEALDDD
Sequence of UniProt Q03013 (Q03013 whole entry, looked up): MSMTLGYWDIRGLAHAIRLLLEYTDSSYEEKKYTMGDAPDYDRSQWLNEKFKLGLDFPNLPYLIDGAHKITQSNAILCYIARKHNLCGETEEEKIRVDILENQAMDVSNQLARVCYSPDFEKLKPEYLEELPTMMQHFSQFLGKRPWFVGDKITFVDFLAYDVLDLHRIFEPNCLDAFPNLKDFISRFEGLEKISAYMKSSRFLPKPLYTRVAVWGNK
Sequence of UniProt Q9NWZ3 (Q9NWZ3 whole entry, looked up): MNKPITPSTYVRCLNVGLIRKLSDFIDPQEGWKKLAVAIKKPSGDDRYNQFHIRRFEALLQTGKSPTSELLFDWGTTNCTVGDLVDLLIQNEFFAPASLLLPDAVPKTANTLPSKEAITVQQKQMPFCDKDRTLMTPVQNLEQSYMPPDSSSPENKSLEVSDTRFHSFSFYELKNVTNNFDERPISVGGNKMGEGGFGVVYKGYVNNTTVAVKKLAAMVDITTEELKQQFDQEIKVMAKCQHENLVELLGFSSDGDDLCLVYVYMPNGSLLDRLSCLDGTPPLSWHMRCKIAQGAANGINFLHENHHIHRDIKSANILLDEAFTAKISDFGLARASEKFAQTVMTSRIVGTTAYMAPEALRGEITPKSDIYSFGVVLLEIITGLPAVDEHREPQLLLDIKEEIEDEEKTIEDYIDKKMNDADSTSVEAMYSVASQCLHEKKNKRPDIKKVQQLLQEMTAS
Sequence of UniProt P17096 (P17096 whole entry, looked up): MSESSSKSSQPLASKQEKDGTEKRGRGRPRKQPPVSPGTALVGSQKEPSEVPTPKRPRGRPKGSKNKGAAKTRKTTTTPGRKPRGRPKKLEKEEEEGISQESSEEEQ

Target | log2 fold change (vemurafenib) | log2 fold change [1] | log2 fold change (barasertib) | log2 fold change [2] | log2 fold change (volasertib) | log2 fold change [3] | log2 fold change [4] | log2 fold change [5] | log2 fold change (saracatinib) | log2 fold change (sotrastaurin)
GUSB (UniProt P08236) | 0.013 | 0.028 | -0.024 | -0.049 | 0.053 | 0.027 | -0.561 (active) | 0.355 (active) | -0.008 | 0.038
HMGB2 (UniProt P26583) | 0.003 | 0.017 | -0.019 | 0.037 | 0.014 | 0.018 | 0.283 (active) | -0.273 (active) | 0.007 | -0.04
HIST2H2AA3 (UniProt Q6FI13) | -0.078 | 0.028 | -0.012 | -0.007 | -0.006 | 0.012 | 0.694 (active) | -0.217 | -0.034 | -0.116
GLUD2 (UniProt P49448) | 0.177 | -0.042 | -0.069 | 0.02 | -0.145 | -0.031 | -0.024 | 0.046 | 0.007 | -0.039
GSTM4 (UniProt Q03013) | 0.055 | 0.034 | -0.044 | 0.024 | 0.03 | 0.009 | -0.114 | 0.038 | -0.13 | -0.05
HDAC6 (UniProt Q9UBN7) | -0.02 | 0.01 | -0.017 | -0.035 | -0.047 | -0.023 | 0.073 | -0.011 | -0.011 | 0.008
GSTZ1 (UniProt G3V4T6) | -0.013 | -0.024 | 0.018 | -0.101 | -0.02 | -0.029 | -0.116 | 0.087 | -0.012 | -0.018
KDM6A (UniProt O15550) | -0.045 | 0.006 | 0.017 | 0.035 | -0.036 | -0.017 | 0.089 | 0.067 | 0.029 | -0.01
GTF3C3 (UniProt Q9Y5Q9) | 0.062 | 0.06 | 0.01 | -0.088 | -0.014 | 0.003 | -0.158 | 0.005 | 0.049 | -0.013
IRF2BP1 (UniProt Q8IU81) | 0.015 | 0.023 | -0.003 | 0.026 | -0.088 | 0.014 | 0.037 | -0.06 | 0 | 0.01
GRK6 isoform 2 (UniProt P43250) | 0.102 | 0.046 | 0.042 | 0.11 | 0.006 | -0.032 | -0.136 | 0.614 (active) | -0.056 | -0.001
HAUS8 (UniProt Q9BT25) | -0.042 | 0.04 | -0.05 | -0.049 | 0.037 | -0.005 | -0.048 | 0.029 | 0.031 | -0.001
GNL3 (UniProt Q9BVP2) | 0.051 | 0.041 | 0.032 | -0.078 | 0.004 | -0.07 | 0.129 | -0.066 | 0.004 | 0.013
IARS2 (UniProt Q9NSE4) | -0.007 | -0.005 | 0.037 | -0.003 | 0.312 (active) | -0.013 | 0.198 | -0.032 | -0.002 | 0.003
H4C1 (UniProt P62805) | -0.013 | 0.087 | 0.079 | -0.055 | 0.027 | 0.079 | 0.268 | -0.01 | -0.094 | -0.059
HADHB (UniProt P55084) | -0.019 | -0.004 | -0.124 | 0.047 | 0.099 | -0.005 | -0.001 | 0.074 | 0.012 | -0.069
INTS3 (UniProt Q68E01) | 0.038 | 0.02 | 0.05 | -0.029 | -0.017 | -0.083 | 0.072 | -0.018 | 0.049 | 0.015
GYPA (UniProt P02724) | -0.011 | -0.008 | 0.254 | 0.188 | 0.009 | -0.081 | 0.587 (active) | -0.259 | 0.01 | 0.011
IRAK4 (UniProt Q9NWZ3) | -0.028 | -0.005 | 0.107 | -0.085 | -0.022 | 0.063 | 0.001 | 0.19 | 0.045 | -0.022
HDGFL2 isoform 2 (UniProt Q7Z4V5) | 0.016 | -0.003 | -0.01 | 0.064 | 0.052 | -0.066 | -0.417 (active) | 0.196 | -0.015 | 0.038
INTS7 (UniProt Q9NVH2) | -0.059 | -0.058 | 0.335 | -0.073 | 0.013 | 0.028 | 0.027 | 0.039 | 0.005 | -0.057
ISY1 isoform 1 (UniProt Q9ULR0) | -0.186 | 0.034 | 0.018 | 0.066 | -0.025 | -0.012 | -0.101 | 0.02 | 0.026 | 0.032
GRK2 (UniProt P25098) | -0.019 | 0.016 | -0.006 | -0.08 | -0.05 | 0.003 | -0.054 | -0.016 | -0.009 | 0.01
GLYR1 (UniProt Q49A26) | -0.059 | 0.019 | 0.162 | 0.045 | -0.005 | 0.011 | -0.088 | 0.038 | 0.05 | 0.064
HMBOX1 isoform 5 (UniProt Q6NT76) | 0.028 | -0.086 | -0.001 | 0.122 | -0.059 | -0.038 | -0.043 | -0.071 | -0.003 | -0.013
GNE isoform 2 (UniProt Q9Y223) | 0.024 | 0.027 | 0.03 | -0.107 | -0.095 | 0.039 | 0.008 | -0.053 | -0.003 | -0.029
HMGA1 (UniProt P17096) | 0.023 | -0.011 | -0.05 | 0.051 | 0.02 | -0.04 | -0.323 (active) | 0.131 | -0.001 | 0.012
